D1 agonist: Allosteric Agonists of the Human D1 Dopamine Receptor: qHTS; D(1A) dopamine receptor (Homo sapiens), P21728; HEK293 T-REx D1 cells, calcium flux, agonist mode; activation, % at 2 µM; 1% of 360,000 active; also: 0% is about no effect
Target sequence (P21728 whole entry, looked up): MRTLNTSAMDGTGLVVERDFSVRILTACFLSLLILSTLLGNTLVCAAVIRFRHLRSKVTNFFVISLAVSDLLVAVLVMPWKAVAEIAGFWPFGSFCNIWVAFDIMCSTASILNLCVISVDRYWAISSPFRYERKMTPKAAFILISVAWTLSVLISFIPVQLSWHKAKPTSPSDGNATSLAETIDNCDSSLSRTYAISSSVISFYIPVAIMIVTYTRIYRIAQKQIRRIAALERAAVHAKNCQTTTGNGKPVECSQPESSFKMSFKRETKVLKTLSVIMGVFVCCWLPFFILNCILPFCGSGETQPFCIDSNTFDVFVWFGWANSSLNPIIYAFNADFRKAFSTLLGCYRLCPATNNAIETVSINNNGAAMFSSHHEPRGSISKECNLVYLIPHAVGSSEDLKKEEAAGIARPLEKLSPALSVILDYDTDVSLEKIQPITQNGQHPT
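Agonism was scored from calcium flux recorded over 180 s (1 read/s) after pintool compound addition, following a 10-cycle baseline. Cells were inducible force-coupled HEK293 TREx D1, plated overnight at 30 C and loaded with no-wash calcium dye.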
D1 antag: Antagonist of Human D 1 Dopamine Receptor: qHTS. HEK293 TREx D1 cells, calcium flux, dopamine EC80; stronger effect = lower value. activity change, negative = inhibition, % at 10 µM. AID 504652, 2011. D(1A) dopamine receptor (Homo sapiens), P21728. 3.2% of 360,000 active; in the data active = activity change below about -30%; also: % is scaled to controls: 0 for no effect and ±100 for the full control effect
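Inducible Hek293 Trex D1 cells (tetracycline, overnight, 30 C). Calcium dye 30–90 min RT. Antagonist mode: EC80 dopamine added after 180 s compound read.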
TRHR PAM: qHTS for Small Molecule Agonists and Allosteric Enhancers of Human TRH Receptor: Primary Screen for Enhancers. 0.66% of 360,000 active. TRHR cells, fluo-8 calcium fluorescence, EC20 TRH enhancement. AID 493056, 2011. enhancement, % at 2 µM; in the data active = enhancement above about 30%; also: 0% is about no effect
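Enhancer read-out: after compound pinning and an initial kinetic agonist-mode read, an EC20 of TRH (10 nM final) was injected and fluo-8 calcium signal (Ex 480/Em 530) followed at 1 s/cycle for 100 cycles in TRHR-expressing cells.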
TRHR agonist: qHTS for Small Molecule Agonists and Allosteric Enhancers of Human TRH Receptor: Primary Screen for Agonists; 0.18% of 360,000 active; activation, % at 2 µM; AID 493084, 2011; TRHR cells, calcium flux fluo-8, FDSS agonist mode; also: 0% is about no effect
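Read-out: compound-evoked intracellular calcium rise in TRHR cells, fluo-8 dye, kinetic FDSS fluorescence at 1 s/cycle following a 10-cycle baseline. Cells cultured overnight before dye loading (30 min–1.5 h, RT).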
D1 PAM: Potentiators of Human D1 Dopamine Receptor: qHTS; D(1A) dopamine receptor (Homo sapiens), P21728; HEK293 TREx D1 cells, calcium flux, dopamine EC20 potentiation; potentiation, % at 10 µM; 0.036% of 360,000 active; in the data active = potentiation above about 30%; also: 0% is about no effect
* marks the source's active call; other numbers are inactive results; . = no result given. In the library only some 4.6% were active in any assay of this set; here they are far more common. Rule as the data show it, unless noted: active = activation above about 30%; inactive = the rest.

SMILES | D1 agonist | D1 antag | TRHR PAM | TRHR agonist | D1 PAM
Cc1ccccc1-n1c(SCC(=O)NCC2CCCO2)nc2c([nH]c3ccccc32)c1=O (stereo unspecified) | 0 | -2 | -7 | 0 | -7
CSc1ccc(NC(=O)NCCCN2CCN(c3ccccc3F)CC2)cc1 | 37* | -73* | -1 | 1 | -4
CC1=C(C(=O)Nc2cc(Cl)ccc2C)C2(CCCCC2)OC1=O | 32* | 15 | 7 | 0 | 1
CCN(CC)S(=O)(=O)c1cc(C)ccc1SC | 0 | -38* | -8 | 0 | 5
COc1ccc(NC(=O)CCC(=O)c2cccs2)cc1Cl | 2 | -3 | 11 | 0 | 0
CCCCc1cc(=O)oc2c(CN3CCCC3)c(O)c(Cl)cc12 | 4 | -33* | 6 | 0 | 0
CCc1ccc(NS(=O)(=O)c2cccc3nsnc23)cc1 | 1 | 5 | -9 | -1 | -12
N=C(N)Cc1ccccc1Sc1ccccc1 | 5 | -49* | -7 | 2 | -8
COCCNc1c(-c2ccc(OC)c(OC)c2)nc2ccc(Cl)cn12 | 0 | 32 | 4 | 0 | 2
O=C(Nc1nc2n(n1)C(c1ccc(F)cc1)C=C(c1ccc(Cl)cc1)N2)c1ccco1 (stereo unspecified) | -2 | -9 | 3 | 0 | -2
COCc1cc(=O)[nH]c(N2CCN(C(=O)c3ccco3)CC2)n1 | 0 | 4 | 2 | 0 | 1
COc1ccc(-c2noc(N3CCC(C(=O)N4CCN(c5cccc(C)c5C)CC4)CC3)n2)cc1 | 5 | -8 | -3 | 0 | 1
Cn1c(Cc2ccc3c(c2)OCO3)nnc1SCC(=O)NC1CCCC1 | 1 | -33* | -5 | -1 | -11
COc1ccc(-n2c(=O)[nH]cc(C(=O)N3CCCc4ccccc43)c2=O)cc1 | 2 | -31* | 0 | -1 | -3
COc1cccc2[nH]c3ccccc3c(=O)c12 | 1 | 2 | -3 | 0 | 0
S=c1[nH]nc(COc2ccccc2)n1/N=C/c1ccncc1 | -2 | . | -4 | 0 | 0
O=C(c1ccccc1)N1N=C(c2ccccc2)CC1c1cccs1 (stereo unspecified) | 4 | -67* | 4 | 1 | -9
Cc1ccc(C)c(NC(=O)CSc2nnc(-c3ccco3)o2)c1 | 1 | 6 | 32* | 0 | -2
CCc1c(C)nc(N2CCN(c3ccc(F)cc3)CC2)[nH]c1=O | 7 | -9 | 2 | 1 | -5
COc1cc2c(cc1OC)CN(CC(=O)NC(=O)NCc1ccccc1)CC2 | 3 | -16 | -1 | 0 | 4
CC(=O)c1cccc(NC(=O)c2ccc3c(=O)n4c(nc3c2)CCCCC4)c1 | 3 | -9 | -2 | 0 | 6
CC1Cc2ccccc2N1S(=O)(=O)c1nnc(NC(=O)c2cccc(F)c2)s1 (stereo unspecified) | 0 | -20 | 12 | 0 | -2
CC(C)CCn1nnnc1C(c1ccc(F)cc1)N1CCC(C(N)=O)CC1 (stereo unspecified) | 1 | -8 | 8 | 0 | -6
O=C(c1ccc(COCC(F)(F)F)cc1)N1CCN(c2ccccn2)CC1 | 0 | 10 | 5 | 0 | 0
CCn1c(SCC(=O)Nc2ccc(F)cc2)nnc1C1CC1 | 1 | -6 | 41* | -1 | -5
SMILES | D1 agonist | D1 antag | TRHR PAM | TRHR agonist | D1 PAM
Cc1nn(C)c(C)c1S(=O)(=O)N1CCCC(C(=O)N2CCN(c3ccc(Cl)cc3)CC2)C1 (stereo unspecified) | 0 | -7 | 8 | 0 | 2
COc1ccccc1-c1nnc(NC(=O)C2=COCCO2)o1 | 2 | 4 | -8 | 0 | 2
CCOc1ccc(C(=O)C(C)OC(=O)c2nc(Cl)ccc2Cl)cc1 (stereo unspecified) | 35* | -24 | 0 | -1 | 3
COc1ccc(CC2(C)OC(c3ccccc3)=NN2C(C)=O)cc1 (stereo unspecified) | 2 | -42* | -12 | 0 | -4
CCS(=O)(=O)N1CCC(C(=O)NCc2ccc(F)cc2Cl)CC1 | 2 | 2 | 0 | 0 | -4
Cc1ccc2[nH]c3c(N4CCN(Cc5ccccc5)CC4)ncnc3c2c1 | 5 | -37* | -1 | 1 | 3
COc1ccc(CSc2ccc(S(=O)(=O)N3CCCCC3)cn2)cc1F | 6 | -42* | -4 | 2 | -3
Cc1ccc2c(c1)-c1c(cnn1CC(=O)O)CO2 | 3 | -12 | 3 | -1 | 0
Cc1[nH]nc2c1C1(CCOC1C)C(C#N)=C(N)O2 (stereo unspecified) | 3 | -35* | -1 | 1 | -4
Cc1[nH]c2ccccc2c1SCC(=O)N1CCCCC1 | 2 | -17 | 0 | 0 | -4
Cc1cc(/C=N/NC(=O)c2cccc([N+](=O)[O-])c2)c(C)n1-c1ccccc1 | 0 | 5 | -2 | -1 | -5
CCN(c1ccccc1)S(=O)(=O)c1ccc(NC(=O)c2nc(S(C)(=O)=O)ncc2Cl)cc1 | 2 | -34* | -1 | 1 | -7
CC(/C=C/c1ccccc1F)=N\NC(=O)C(C)C | 0 | 18 | -4 | 0 | 0
CCn1cc(CN2CCCC(CO)(Cc3ccc(F)cc3)C2)c2ccccc21 (stereo unspecified) | 31* | -17 | 4 | 1 | -3
COc1ccc(Nc2nc(NCc3ccco3)nc(N3CCOCC3)n2)cc1 | 0 | 7 | 3 | 0 | -10
CC1(C)CC(=O)C2=C(C1)OC(/N=C/N1CCCC1)=C(C#N)C2c1ccccc1 (stereo unspecified) | -1 | -95* | -18 | 0 | -12
COc1ccc(NS(=O)(=O)c2ccc3nc(-c4ccccc4)[nH]c3c2)cc1 | 7 | -16 | -4 | 0 | -4
CC1=C(C(=O)Nc2ccc(C)cc2C)C(CC(C)C)n2nc(SCc3ccccc3C)nc2N1 (stereo unspecified) | -1 | -36* | -2 | 1 | -2
CSC1=N/C(=C\c2c(F)cccc2Cl)C(=O)S1 | 7 | -3 | -1 | 0 | 0
CC(C)NS(=O)(=O)c1ccc2nc(NC(=O)c3cncc(Br)c3)sc2c1 | 2 | -52* | 0 | 0 | 1
CCCCCCn1c(/C=C/c2ccccc2)nc2ccccc21 | 16 | -31* | -7 | 2 | -6
Cc1cc(-c2nn(-c3ccccc3F)cc2CN2CCCC(O)C2)c(C)s1 (stereo unspecified) | 2 | 12 | 5 | 0 | -2
COc1cc2[nH]c(C(=O)N3CCc4ccccc4C3)cc2c(OC)c1OC | 1 | 1 | 9 | 0 | -3
O=C(CC(c1ccccc1)c1ccccc1)Nc1ncn[nH]1 | 1 | -36* | 5 | 0 | -5
COc1ccc2c3n([n+]([O-])c2c1)CCN=C3c1ccc(C)cc1 | 1 | 6 | -2 | 0 | 2
CN(CCOc1ccccc1)C(=O)C1CCN(C(=O)c2ccc(Cl)cc2)CC1 | 4 | -3 | 3 | -1 | -13
